Screens from PubChem BioAssay.
Most compounds without a hit are left out; they make up all but 3.8% or so of the library.
TGFb inhibitor – TGF-b pathway inhibition; Potency, µM (highest dose often 46.1 µM), without a hit: at the top dose activity, negative = inhibition, most hits filed as inhibitors; HepG2 CAGA-GFP TGF-b/SMAD3 reporter, GFP fluorescence, 18 h; TGF-beta stimulated, 500 pg/mL final; 410,000 compounds, 1.2% hits; AID 588855; also: % is scaled to controls: 0 for no effect and ±100 for the full control effect; nearly all actives have a fitted effect of over 65% in size
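TGF-beta reporter screen: HEPG2 CAGA-GFP, 1% FBS, 500 pg/mL TGF-beta final, 18 h; per-cell GFP summed per well; curves fitted and categorized by class.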
ATXN2 expr inh – reduces ATXN2 reporter expression in HEK-293 cells. HEK-293 ATXN2-luciferase reporter, luminescence, 24 h. Potency, µM (top dose mostly 57 µM), without a hit: at the top dose activity change, negative = inhibition, actives largely listed as inhibitors. 360,000 compounds, 0.72% hits. AID 1745845; also: % is scaled to controls: 0 for no effect and ±100 for the full control effect; nearly all actives have a fitted effect of over 55% in size
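ATXN2-luciferase reporter cells (luciferase flanked by upstream and downstream ATXN2 gene portions) were treated 24 h at 37 °C with compounds at up to 57 uM. SteadyGlo luminescence gave expression; GF-AFC fluorescence gave viability.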
HepG2 tox – HepG2 cytotoxicity, counter-screen for TGF-b inhibitors; HepG2 CAGA-GFP viability, ATP luminescence, 18 h; Potency, µM (top dose mostly 46.1 µM), without a hit: at the highest dose activity change, negative = cytotoxicity, usual class: cytotoxic; 410,000 compounds, 0.76% hits; AID 588856
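CellTiter-Glo luminescence gave cytotoxicity after 18 hours at 37 degrees C. The cells were HepG2 CAGA-GFP in 1% FBS DMEM, stimulated with 500 pg/mL TGF-beta after compound addition. %Activity was normalised to no-cell wells (complete cell-killing) and DMSO (no toxicity), and curves were fitted and classified.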
HT1080NT lethal – kills 2HG-producing HT-1080-NT fibrosarcoma cells. HT-1080-NT fibrosarcoma viability, CellTiter-Glo ATP luminescence, 48 h. Potency, µM (titrated, usually from 46.1 µM), without a hit: at the top dose activity, negative = less viability, usual class: cytotoxic. 360,000 compounds, 1.6% hits. AID 686970;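 also: NT is the 2HG producing partner of a matched IDH1 knockdown line; 0% = DMSO-treated cells and -100% = media-only wells without cells; nearly all actives have a fitted effect of over 55% in size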
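Fibrosarcoma NT cells, 750 per well in 5% FBS RPMI, were exposed to compound for 48 hours. Viability: CellTiter-Glo luminescence.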
HT1080 IDH1KD tx – kills HT-1080 cells with IDH1 knockdown. 360,000 compounds, 2% hits. Potency, µM (highest dose often 46.1 µM), for the others: top-dose activity, negative = toxicity, usual class: cytotoxic. HT-1080 IDH1 knockdown viability, ATP luminescence, 48 h. AID 686971;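 also: 0% = DMSO wells and -100% = cell-free medium wells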
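Luminescent ATP read-out (CellTiter-Glo, 10 min at room temperature) after 48 h compound exposure at 37 °C gave viability of IDH1-knockdown HT-1080 cells. Activity was normalised to DMSO and cell-free wells, then fitted as concentration-response curves.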
S2 tox – viability counter-screen for ATXN expression inhibitors; S2 cells (HEK-293 line with an ATXN2-luciferase reporter) viability, CellTiter-Fluor protease fluorescence, 24 h; Potency, µM (doses to about 56.7 µM), actives largely listed as cytotoxic; 400,000 compounds, 0.49% hits; AID 651635; also: nearly all actives have a fitted effect of over 40% in size
An asterisk follows results filed as active; i = inactive; ? = inconclusive; · = not tested or not shown; [ ] = dose if it differs, or a comment. Calls follow the shape of the dose curve; as a rule, active = well fitted curve in the direction sought with a large enough effect; inconclusive = small, poorly fitted or top-dose-only effect, or another doubt; inactive = no such curve, though single readings can be large; an effect the other way counts as inactive or inconclusive. Potency is read from the fitted curve at half-maximal effect.

SMILES | TGFb inhibitor | ATXN2 expr inh | HepG2 tox | HT1080NT lethal | HT1080 IDH1KD tx | S2 tox
Cc1nn(-c2cc(C(F)(F)F)ccn2)c(=O)o1 | 0% | -24% | 101% | 7% | 4% | i
Cc1ccc(C(=O)N[C@@H](C)CN2C3=NC[C@H](Cc4ccccc4)N3C[C@H]2Cc2ccc(O)cc2)cc1Br | 13µM* | 25µM* | 11µM* | ? | ? | ·
COc1ccc(C(c2nnnn2Cc2ccccc2)N2CCC(n3c(=O)[nH]c4ccccc43)CC2)cc1 (centres undefined) | ? | ? | 1% | ? | ? | ·
CS(=O)(=O)c1ccc(C2=C(CNC(=O)c3ccc([N+](=O)[O-])cc3)[C@H]3CC[C@@H](C2)N3Cc2ccccc2)cc1 | -2% | -2% | -27% | -12% | -10% | i
Cc1ccc2c(c1)C1CN(C)CCC1N2C(=O)Nc1cccc(C(F)(F)F)c1 (centres undefined) | 0% | -13% | -86% | ? | ? | i
C[C@H]1CCC/C=C/C2C[C@H](O)CC2[C@H](O)/C=C/C(=O)O1 (some centres undefined) | 0.1µM* | ? | -27% | 0.037µM* | 0.029µM* | ?
O=Cc1cn(Cc2cccc(F)c2)c2ccccc12 | ? | ? | -45% | -14% | -12% | i
CSC1=NC(C)(C)CC2(C)Nc3ccccc3N12 (centres undefined) | -1% | 3% | -13% | 12% | 4% | ?
O=c1[nH]c(O)c(N=Nc2cc([N+](=O)[O-])ccc2O)c(=O)[nH]1 | -1% | 4% | 1% | -2% | -18% | 9.5µM*
Cc1ccc(-n2c(O)c(/C=N/Nc3ccccc3)c(=O)[nH]c2=O)cc1C | 9% | -16% | 2% | ? | 6.5µM* | i
CCOC(=O)c1cc(-c2ccccc2)n(CCCC(=O)Nc2ccc(C)c(C)c2)c1C | ? | · | -24% | · | · | ·
c1ccc(CNc2c3c(nc4ccccc24)CCC3)cc1 | ? | 18µM* | -29% | ? | ? | ?
CCCCC[C@@H](O)C1C(=O)OC(C)[C@H](O)/C=C/C=C/C=C/C=C/C=C(\C)C(O)C(O)C(O)C[C@H](O)C[C@H](O)C[C@H](O)C[C@H](O)C[C@@H]1O (some centres undefined) | · | · | · | · | · | i
C/C(=N\Nc1ccccc1)c1c(O)[nH]c(=O)[nH]c1=O | -1% | -15% | -34% | ? | 4.1µM* | i
CC(N)C(=O)NC1C2C(=C(O)CC(O)C2O)C(=O)OC1(C)C(Cl)Cl (centres undefined) | ? | 1.5µM* | -4% | ? | 0.92µM* | ?
CC(C)Cn1c(=O)oc2ccccc21 | ? | 7% | 6% | -1% | -3% | i
CN1[C@H]2CC[C@@H]1[C@@H](C(=O)O)[C@@H](OC(=O)c1ccccc1)C2 | · | · | · | · | · | i
O=C(O)[C@@H](O)[C@H](O)C(=O)O | 1% | -1% | -17% | 26% | 14% | i
